# mHTT CaM bind: inhibitors of human mutant huntingtin-calmodulin interaction | P42858 | AlphaScreen His-mHTT/GST-CaM binding, luminescence | inhibition, % at 15 µM | hit rate 3.6% among 190,000
# Target sequence (P42858 whole entry, looked up, change not shown): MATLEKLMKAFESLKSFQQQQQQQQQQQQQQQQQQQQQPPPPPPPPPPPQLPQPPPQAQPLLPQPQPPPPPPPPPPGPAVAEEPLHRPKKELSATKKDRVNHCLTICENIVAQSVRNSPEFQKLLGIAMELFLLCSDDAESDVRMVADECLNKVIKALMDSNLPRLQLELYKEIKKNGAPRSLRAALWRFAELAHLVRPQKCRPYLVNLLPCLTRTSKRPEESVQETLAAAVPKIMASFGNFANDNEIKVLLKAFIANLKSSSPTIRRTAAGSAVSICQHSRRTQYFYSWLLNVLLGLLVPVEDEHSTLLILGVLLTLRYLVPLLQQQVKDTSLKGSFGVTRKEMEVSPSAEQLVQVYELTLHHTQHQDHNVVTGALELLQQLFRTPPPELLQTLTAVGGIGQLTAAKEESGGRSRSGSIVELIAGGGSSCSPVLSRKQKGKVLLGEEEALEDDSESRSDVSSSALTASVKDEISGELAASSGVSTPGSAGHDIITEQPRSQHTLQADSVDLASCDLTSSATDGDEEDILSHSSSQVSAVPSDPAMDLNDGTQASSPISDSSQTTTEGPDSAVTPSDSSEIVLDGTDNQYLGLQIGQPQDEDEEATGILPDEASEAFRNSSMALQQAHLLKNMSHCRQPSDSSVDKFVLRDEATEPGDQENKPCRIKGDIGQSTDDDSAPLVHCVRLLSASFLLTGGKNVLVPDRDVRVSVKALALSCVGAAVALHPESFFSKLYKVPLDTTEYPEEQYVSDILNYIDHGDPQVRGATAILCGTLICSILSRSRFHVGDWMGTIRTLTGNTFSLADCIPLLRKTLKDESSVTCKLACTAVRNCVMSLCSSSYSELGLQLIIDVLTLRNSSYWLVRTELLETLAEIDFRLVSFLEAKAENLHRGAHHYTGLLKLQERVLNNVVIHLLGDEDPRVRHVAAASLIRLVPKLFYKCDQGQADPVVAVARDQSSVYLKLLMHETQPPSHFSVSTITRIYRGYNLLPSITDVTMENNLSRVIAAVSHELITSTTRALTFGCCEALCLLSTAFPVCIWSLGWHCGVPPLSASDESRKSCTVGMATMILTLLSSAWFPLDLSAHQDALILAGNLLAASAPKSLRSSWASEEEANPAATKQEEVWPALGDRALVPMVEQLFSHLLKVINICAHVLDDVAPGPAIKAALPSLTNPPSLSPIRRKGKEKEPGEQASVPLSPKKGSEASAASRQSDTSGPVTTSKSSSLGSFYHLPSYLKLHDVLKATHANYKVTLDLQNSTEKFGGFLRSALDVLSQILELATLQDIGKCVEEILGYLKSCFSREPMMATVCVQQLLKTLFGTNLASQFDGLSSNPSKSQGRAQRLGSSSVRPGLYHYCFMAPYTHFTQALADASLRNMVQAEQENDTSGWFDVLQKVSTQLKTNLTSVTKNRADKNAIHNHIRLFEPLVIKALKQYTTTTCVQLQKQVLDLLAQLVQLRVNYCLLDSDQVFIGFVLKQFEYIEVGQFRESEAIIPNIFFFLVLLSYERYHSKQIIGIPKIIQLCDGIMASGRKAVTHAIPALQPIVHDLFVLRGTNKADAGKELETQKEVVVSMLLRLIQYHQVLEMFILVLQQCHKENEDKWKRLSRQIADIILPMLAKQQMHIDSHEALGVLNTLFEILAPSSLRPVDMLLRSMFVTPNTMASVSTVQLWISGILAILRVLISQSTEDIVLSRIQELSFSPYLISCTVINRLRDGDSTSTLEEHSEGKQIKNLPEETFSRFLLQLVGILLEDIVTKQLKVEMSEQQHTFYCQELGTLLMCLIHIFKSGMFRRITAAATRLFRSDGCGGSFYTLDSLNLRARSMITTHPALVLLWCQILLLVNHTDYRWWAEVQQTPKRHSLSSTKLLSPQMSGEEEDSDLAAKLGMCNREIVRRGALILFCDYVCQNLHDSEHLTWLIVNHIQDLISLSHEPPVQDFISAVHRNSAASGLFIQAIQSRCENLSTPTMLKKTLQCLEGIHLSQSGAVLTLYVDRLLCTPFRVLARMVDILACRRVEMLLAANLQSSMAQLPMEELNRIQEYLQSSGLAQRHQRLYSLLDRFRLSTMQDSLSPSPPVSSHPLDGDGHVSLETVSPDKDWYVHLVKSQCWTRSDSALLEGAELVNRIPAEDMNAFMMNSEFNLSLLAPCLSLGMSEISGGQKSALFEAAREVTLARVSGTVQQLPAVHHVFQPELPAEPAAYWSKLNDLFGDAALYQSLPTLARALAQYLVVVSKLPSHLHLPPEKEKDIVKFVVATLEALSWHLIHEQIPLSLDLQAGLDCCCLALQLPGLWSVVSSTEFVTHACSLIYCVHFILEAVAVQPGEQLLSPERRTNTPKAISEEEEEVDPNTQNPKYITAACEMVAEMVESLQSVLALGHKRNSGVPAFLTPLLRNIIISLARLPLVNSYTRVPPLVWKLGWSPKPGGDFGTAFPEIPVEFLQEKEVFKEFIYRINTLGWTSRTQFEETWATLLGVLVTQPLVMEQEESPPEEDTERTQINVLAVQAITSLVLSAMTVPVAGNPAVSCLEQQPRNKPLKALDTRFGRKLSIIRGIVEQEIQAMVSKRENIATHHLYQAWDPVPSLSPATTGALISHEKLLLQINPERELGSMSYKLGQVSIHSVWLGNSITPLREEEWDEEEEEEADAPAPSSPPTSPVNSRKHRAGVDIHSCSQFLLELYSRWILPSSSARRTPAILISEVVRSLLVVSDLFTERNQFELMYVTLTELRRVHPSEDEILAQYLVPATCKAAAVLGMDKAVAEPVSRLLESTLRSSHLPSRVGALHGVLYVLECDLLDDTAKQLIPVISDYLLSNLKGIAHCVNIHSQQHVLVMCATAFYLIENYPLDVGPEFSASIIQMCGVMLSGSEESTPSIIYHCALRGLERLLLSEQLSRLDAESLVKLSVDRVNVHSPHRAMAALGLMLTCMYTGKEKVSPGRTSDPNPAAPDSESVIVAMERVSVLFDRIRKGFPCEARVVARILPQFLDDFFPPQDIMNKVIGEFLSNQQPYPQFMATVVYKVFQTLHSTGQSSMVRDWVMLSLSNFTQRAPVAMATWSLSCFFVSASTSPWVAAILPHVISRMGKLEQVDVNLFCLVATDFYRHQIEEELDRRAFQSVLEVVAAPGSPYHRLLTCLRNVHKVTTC
# Pf apPOL block: Pf-apPOL DNA polymerase inhibition; Recombinant Pf-apPOL, molecular beacon fluorescence, 1.5 h; inhibition, % at 10 µM; hit rate 0.25% among 210,000; AID 1794808
# A number is an active result; i = inactive; nt = no result shown. The list is not random: actives were taken first. Their share in the collection is about 3.6%. Cut-off read from the data, not from the text of the source: active = inhibition above about 50%; inactive = the rest.
SMILES,mHTT CaM bind,Pf apPOL block
Cc1cc(OCC(=O)NCc2ccccc2Cl)nc(N2CCCC2)n1,i,i
CCCn1cc2c3c(cccc31)CN(C(=O)NCCCOC)CC2,i,i
C[C@H](c1ccccc1)N1C[C@@H](COCc2ccccc2)Oc2cc(N3CCC[C@@H]3CO)ccc2S1(=O)=O,68.3,i
COc1ccc(C)cc1NC(=O)C1CC(=O)N(CCc2c[nH]c3ccc(Cl)cc23)C1 (centres undefined),i,i
O=C(NC1CCCCC1)C1c2ccccc2C(=O)N1C1CCCCC1 (centres undefined),i,i
O=c1[nH]nc2nc(-c3ccccc3)cnn12,i,nt
O=C(NCc1ccccc1)c1cc2cn(C3CC3)cc2s1,i,i
NC(N)=Nc1nc(-c2ccccc2)c(-c2ccccc2)s1,100,i
COc1cccc(C2C(C#N)=C(N)OC3=C2C(=O)CCC3)c1 (centres undefined),i,i
CC(C)CNCc1nc2sc3c(c2c(=O)[nH]1)CCCC3,i,i
CCCN1C(=O)S/C(=C/c2cn(CC(=O)N3CCOCC3)c3ccccc23)C1=O,i,i
COc1ccc(-c2cnc(-c3c(O)c(C)nc4ccccc34)o2)cc1,60.0,i
CCN(CC)C(=O)c1cc2c(n1C)CCN(Cc1cccc(C)c1)C2,i,i
O=C(C1CCCC1)N1CCC2(CC1)SCC(=O)N2Cc1ccccc1,i,i
Cn1nc(C(=O)NCc2ccc(Cl)cc2)c2c1CCN(C(=O)c1ccc(F)cc1)C2,i,i
Clc1ccc(OCCN2CCOCC2)cc1,i,82
O=C(Nc1nnc(-c2ccsc2)o1)C1(c2ccccc2)CCOCC1,100,i
COc1cc(OC)c2c(-c3ccccc3)cc(=O)oc2c1C(CC(=O)N1CCCC1)c1ccc(N(C)C)cc1 (centres undefined),90,i
Cc1nc2c(C(=O)NC3CCCCC3C)cnn2c(C)c1Cc1ccccc1F (centres undefined),i,i
Cc1cccc(NC(c2cccnc2)c2ccc3ccc(C)nc3c2O)n1 (centres undefined),90,i
COc1ccc(C2CC(=O)C3=C(C2)Nc2ccccc2NC3c2cccc([N+](=O)[O-])c2)cc1OC (centres undefined),i,i
CSCCC(NC(=O)c1ccc(C(F)(F)F)cc1)C(=O)NN=Cc1cccs1 (centres undefined),nt,i
CCSc1nnc2c(n1)OC(c1cn[nH]c1-c1ccccc1)Nc1ccccc1-2 (centres undefined),i,i
C=CC(COCc1ccccc1)N(Cc1ccc(OC)cc1)S(=O)(=O)c1ccccc1Br (centres undefined),i,i
Cc1cccc(CN2CCN(C3CCN(C(=O)Nc4ccccc4)CC3)C2=O)c1,i,i
SMILES,mHTT CaM bind,Pf apPOL block
CN(CC(=O)N1N=C(c2cccn2C)CC1c1ccc(Cl)cc1)C(=O)C1CCC1 (centres undefined),i,i
Cc1ccc(-n2cnc3ccccc3c2=O)cc1C,i,i
CCNC(=O)c1cc2c(=O)n3ccccc3nc2n(CCCN2CCOCC2)c1=N,i,i
c1cc2c(cc1CNc1ccc3cn[nH]c3c1)OCO2,63.7,i
CCN(CC)c1ccc(C(=O)n2nnc3ccccc32)cc1,i,i
CCN(C)C(=O)c1ccccc1N1CCC(NC(=O)C(C)(C)C)CC1,i,i
CCn1cc2c3c(cccc31)CN(C(=O)COc1ccc(F)cc1)CC2,74,i
COc1ccccc1N=Cc1c(C)[nH]n(-c2ccccc2)c1=O,i,i
COC(=O)c1ccc(NC(=O)C2CC(=O)N(CCc3c[nH]c4ccc(F)cc34)C2)cc1 (centres undefined),59,i
COc1ccc(C(=O)C=Cc2ccc3c(c2)OCCO3)c(OCc2ccccc2)c1,i,i
CCn1cc(-c2nc(C(=O)N3CCN(c4ccccc4)CC3)cs2)c2cccnc21,100,i
CN(C)c1ccc(C(O)(c2ccc(N(C)C)cc2)c2ccc(N(C)C)cc2)cc1,100,i
CCOc1ccc(-c2[nH]ncc2Oc2ccccc2)c(O)c1,i,i
NC(N)=NN=C(/C=C/c1ccc([N+](=O)[O-])o1)/C=C/c1ccc([N+](=O)[O-])o1,100,nt
COc1ccc(NC(=O)c2ccccc2Cl)c(OC)c1,i,i
CCCC(=O)NC(c1ccc(N(C)C)cc1)c1cc(Cl)c2cccnc2c1O (centres undefined),i,i
CN(C)CCNC(=O)C1COC2(CCCCC2)N1C(=O)c1ccc(Cl)cc1 (centres undefined),i,i
CC(C)NC(=O)c1ccc(OCC2CCCN(C(=O)C(C)C)C2)cc1 (centres undefined),i,i
Cc1cccn2c(=O)c3cc(C(=O)NCCc4ccccc4)c(=N)n(C4CCCCC4)c3nc12,i,i
O=C(c1cccc2[nH]ccc12)N1CCC2(CC1)NC(=O)N(Cc1ccc(Cl)cc1)C2=O,i,i
CC(=O)Nc1cc(C(=O)NC2CCCC2)c2ccc(C)nc2c1,100,i
O=C(NCc1ccco1)c1nc(-c2cccc(F)c2)n2c1CCCCC2,i,i
COc1ccc(OC)c(-c2[nH]ncc2CN2CCCC2c2c(C)noc2C)c1 (centres undefined),i,i
CCc1nnc2c(NC(=O)Cc3ccccc3C)cccn12,i,i
COc1ccc(NC(=O)c2sc3nc(C)c(Cl)c(C)c3c2N)cc1,i,i
SMILES,mHTT CaM bind,Pf apPOL block
Oc1[nH]c(=S)sc1C=CC=CC=Nc1ccccc1,95.2,nt
COc1cc(O)c(C(CCN2CCN(c3ccccc3)CC2)c2ccc3c(c2)OCO3)c(OC)c1 (centres undefined),82.2,i
Cn1cccc1CN1CCc2nc(N3CCCCC3)nc(Oc3ccccc3)c2C1,71,i
CN(CC12CCCC1N(C)C(=O)CC2)C(=O)c1cccs1 (centres undefined),i,i
O=C(NCC1(c2cccs2)CCOCC1)c1cccs1,i,i
O=C(c1cccs1)N1CC(C(=O)N2CCC(O)CC2)C1,i,i
Cc1ccc2cccc(SCC(=O)Nc3ccc(F)cc3)c2n1,i,i
C=CCn1c(SC(C(=O)c2ccccc2)c2ccccc2)nnc1-c1ccccc1OC (centres undefined),i,i
Cc1cccc(CNC(=O)c2ccc3c(c2)n(C)c(=O)c2ccnn23)c1,57.5,i
Cc1ccc(-c2cc(C(=O)N3CCN(c4ccccn4)CC3)c(C)[nH]2)cc1,77.4,i
O=c1c2c(nc(NCCO)n1Cc1ccccc1)-c1ccccc1CC21CCCC1,i,i
CC(C)Sc1ccc(C(F)(F)F)cc1[N+](=O)[O-],nt,i
Oc1c(C(Nc2ccccn2)c2ccc(Cl)cc2)ccc2cccnc12 (centres undefined),100.0,i
Cc1nc(C2CCN(C(=O)c3ccsc3)CC2)n[nH]1,i,i
O=C1S/C(=C\c2cccs2)C(=O)N1Cc1ccc(F)cc1,i,i
O=C(c1ccccc1)N1CCC(Cc2nnc(-c3ccccc3)o2)CC1,i,i
CCn1c(/C=C/c2cccnc2)nc2ccccc2c1=O,100.0,i
CCN(CCCNS(=O)(=O)c1ccc(Cl)s1)c1cccc(C)c1,65,i
O=C(c1ccoc1)N1CCc2nc3cc(-c4ccccc4Cl)[nH]n3c(=O)c2C1,i,i
Cc1ccc(O)c(-c2cc(-c3cccs3)[nH]n2)c1,56,i
O=C(CSc1ccc(-c2cccnc2)nn1)Nc1ccc2c(c1)OCO2,i,i
CCn1ccc(C(=O)N2CCCC3(C2)Nc2ccccc2NC3=NCc2ccccc2)n1 (centres undefined),i,i
N#Cc1c(-c2ccc(Nc3ccccc3)cc2)nn(-c2ccccc2)c1N,52.8,i
